# Legend:
# Experiment in all cases: DAPPL (digital affinity profiling via proximity ligation, sequencing); 10 mM Tris-HCl pH 7.5, 50 mM NaCl, 1 mM DTT, 4% glycerol, room temperature, 30 min; GST-TFs on glutathione beads, 16-mer random dsDNA library, 0.1% formaldehyde crosslink after washing; high values mean tight binding
# [1] = biological target: T1, FLI1 (Homo sapiens, UniProt Q01543 1-452); conditions: protein: recombinant; tags: N-terminal GST; dsDNA, one strand shown
# T1 sequence: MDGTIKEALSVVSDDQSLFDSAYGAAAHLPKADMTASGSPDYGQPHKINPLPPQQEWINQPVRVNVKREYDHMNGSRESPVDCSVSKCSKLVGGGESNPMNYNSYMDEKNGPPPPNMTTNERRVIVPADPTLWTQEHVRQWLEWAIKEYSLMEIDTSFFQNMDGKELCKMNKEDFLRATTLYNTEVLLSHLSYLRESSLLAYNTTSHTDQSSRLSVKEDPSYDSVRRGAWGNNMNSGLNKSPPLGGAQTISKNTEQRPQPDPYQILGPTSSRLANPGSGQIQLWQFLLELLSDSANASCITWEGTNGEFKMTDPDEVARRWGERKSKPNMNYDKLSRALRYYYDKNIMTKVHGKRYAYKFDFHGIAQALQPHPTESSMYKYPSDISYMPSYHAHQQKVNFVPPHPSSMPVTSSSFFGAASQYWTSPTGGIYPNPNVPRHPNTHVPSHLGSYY
# How it was run: (§1)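 A tag-only sample was pooled with DNA-barcoded human transcription factors that had been expressed in yeast as GST fusions and captured on glutathione beads. The pools were incubated for 30 min at room temperature with 200 nmole of a random double-stranded 16-mer DNA library in Tris/NaCl/DTT/glycerol buffer, then washed, crosslinked with 0.1% formaldehyde, proximity-ligated (BsaI/T4 ligase, 1 h, 37 °C), PCR-amplified and sequenced on an Illumina NextSeq500. Binding signal is each hexamer's read frequency for a factor divided by its frequency for the tag-only sample.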
# [2] = biological target: T2, ELK1 (Homo sapiens, UniProt P19419 1-428); conditions: protein: recombinant; tags: N-terminal GST; dsDNA, one strand shown
# T2 sequence: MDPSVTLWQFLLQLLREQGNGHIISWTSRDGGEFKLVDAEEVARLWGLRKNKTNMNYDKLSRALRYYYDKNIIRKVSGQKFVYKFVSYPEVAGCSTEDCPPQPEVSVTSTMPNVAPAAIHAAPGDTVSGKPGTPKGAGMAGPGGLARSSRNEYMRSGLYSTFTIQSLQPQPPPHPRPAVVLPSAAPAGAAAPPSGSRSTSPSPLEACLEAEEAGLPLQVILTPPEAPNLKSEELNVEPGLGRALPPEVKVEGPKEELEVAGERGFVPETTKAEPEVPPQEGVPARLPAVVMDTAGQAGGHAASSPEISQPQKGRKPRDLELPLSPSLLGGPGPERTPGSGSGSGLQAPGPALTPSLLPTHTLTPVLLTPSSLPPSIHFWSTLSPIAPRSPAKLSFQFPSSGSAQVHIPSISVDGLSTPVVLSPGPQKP
# How it was run: as §1
# [3] = biological target: T3, GABPA (Homo sapiens, UniProt Q06546 1-454); conditions: protein: recombinant; tags: N-terminal GST; dsDNA, one strand shown
# T3 sequence: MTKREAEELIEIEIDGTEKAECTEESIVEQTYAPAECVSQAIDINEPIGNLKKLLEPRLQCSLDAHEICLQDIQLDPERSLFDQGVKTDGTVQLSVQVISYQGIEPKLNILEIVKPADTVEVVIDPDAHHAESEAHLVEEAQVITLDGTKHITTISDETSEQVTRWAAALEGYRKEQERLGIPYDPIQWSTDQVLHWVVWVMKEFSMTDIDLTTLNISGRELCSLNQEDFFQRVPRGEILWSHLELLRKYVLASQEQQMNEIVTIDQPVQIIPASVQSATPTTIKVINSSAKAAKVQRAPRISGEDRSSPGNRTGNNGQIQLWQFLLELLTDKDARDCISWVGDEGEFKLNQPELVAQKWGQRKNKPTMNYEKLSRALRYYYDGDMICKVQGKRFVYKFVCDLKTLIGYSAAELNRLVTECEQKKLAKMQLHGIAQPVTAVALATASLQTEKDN
# How it was run: as §1
# [4] = biological target: T4, ERG (Homo sapiens, UniProt P11308 1-479); conditions: protein: recombinant; tags: N-terminal GST; dsDNA, one strand shown
# T4 sequence: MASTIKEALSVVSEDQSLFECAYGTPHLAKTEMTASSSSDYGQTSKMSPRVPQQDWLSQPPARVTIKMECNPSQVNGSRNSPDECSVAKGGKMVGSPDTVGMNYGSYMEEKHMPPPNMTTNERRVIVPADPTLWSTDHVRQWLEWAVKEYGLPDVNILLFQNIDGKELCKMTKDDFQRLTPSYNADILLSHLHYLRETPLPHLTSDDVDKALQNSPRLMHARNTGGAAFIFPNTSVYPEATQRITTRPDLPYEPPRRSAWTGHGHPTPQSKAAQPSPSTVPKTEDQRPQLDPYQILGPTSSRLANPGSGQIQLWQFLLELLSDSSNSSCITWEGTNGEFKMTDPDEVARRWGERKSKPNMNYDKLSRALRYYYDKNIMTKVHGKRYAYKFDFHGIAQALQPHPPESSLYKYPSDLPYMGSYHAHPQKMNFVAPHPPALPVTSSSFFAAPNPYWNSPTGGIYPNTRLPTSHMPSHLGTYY
# How it was run: as §1
# [5] = biological target: ELF1 (Homo sapiens, UniProt P32519 1-619); conditions: protein: recombinant; tags: N-terminal GST; dsDNA, one strand shown
# Sequence of ELF1 (P32519 whole entry): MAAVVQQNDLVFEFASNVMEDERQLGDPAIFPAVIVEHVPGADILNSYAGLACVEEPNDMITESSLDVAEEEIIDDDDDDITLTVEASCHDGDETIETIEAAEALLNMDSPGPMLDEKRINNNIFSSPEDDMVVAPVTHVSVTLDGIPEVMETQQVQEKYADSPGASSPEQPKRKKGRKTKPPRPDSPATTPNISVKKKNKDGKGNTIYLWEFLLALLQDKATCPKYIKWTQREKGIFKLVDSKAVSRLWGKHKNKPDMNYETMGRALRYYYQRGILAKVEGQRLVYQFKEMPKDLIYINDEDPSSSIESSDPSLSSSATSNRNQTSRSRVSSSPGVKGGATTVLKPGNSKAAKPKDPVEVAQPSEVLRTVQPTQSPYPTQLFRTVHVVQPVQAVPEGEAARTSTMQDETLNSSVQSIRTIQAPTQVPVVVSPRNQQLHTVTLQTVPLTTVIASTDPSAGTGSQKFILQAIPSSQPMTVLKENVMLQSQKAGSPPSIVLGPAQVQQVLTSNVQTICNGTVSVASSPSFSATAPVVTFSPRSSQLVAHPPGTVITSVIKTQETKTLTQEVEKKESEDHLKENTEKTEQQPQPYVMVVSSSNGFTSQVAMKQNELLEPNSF
# How it was run: as §1
# [6] = biological target: T5, EHF (Homo sapiens, UniProt Q9NZC4 1-300); conditions: protein: recombinant; tags: N-terminal GST; dsDNA, one strand shown
# T5 sequence: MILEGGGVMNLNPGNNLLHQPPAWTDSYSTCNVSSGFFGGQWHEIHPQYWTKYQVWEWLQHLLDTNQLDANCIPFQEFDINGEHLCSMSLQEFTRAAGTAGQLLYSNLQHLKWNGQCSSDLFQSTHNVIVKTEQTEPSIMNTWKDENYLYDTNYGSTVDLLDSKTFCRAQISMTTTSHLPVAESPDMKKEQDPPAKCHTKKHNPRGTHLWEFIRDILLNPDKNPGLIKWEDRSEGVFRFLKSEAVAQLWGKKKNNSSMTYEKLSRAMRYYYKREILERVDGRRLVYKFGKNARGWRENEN
# How it was run: as §1
# [7] = biological target: SPI1 (Homo sapiens, UniProt P17947 1-270); conditions: protein: recombinant; tags: N-terminal GST; dsDNA, one strand shown
# How it was run: as §1
# [8] = biological target: SPIB (Homo sapiens, UniProt Q01892 1-262); conditions: protein: recombinant; tags: N-terminal GST; dsDNA, one strand shown
# Sequence of SPIB (Q01892 whole entry): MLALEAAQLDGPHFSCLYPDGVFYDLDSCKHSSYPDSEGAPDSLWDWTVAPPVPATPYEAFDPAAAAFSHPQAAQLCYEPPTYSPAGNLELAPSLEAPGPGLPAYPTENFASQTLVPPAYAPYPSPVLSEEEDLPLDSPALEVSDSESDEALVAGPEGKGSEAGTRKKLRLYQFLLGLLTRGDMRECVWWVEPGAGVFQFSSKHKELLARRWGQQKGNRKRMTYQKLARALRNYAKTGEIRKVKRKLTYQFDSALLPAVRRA
# How it was run: as §1
# [9] = biological target: T6, ELK3 (Homo sapiens, UniProt P41970 1-407); conditions: protein: recombinant; tags: N-terminal GST; dsDNA, one strand shown
# T6 sequence: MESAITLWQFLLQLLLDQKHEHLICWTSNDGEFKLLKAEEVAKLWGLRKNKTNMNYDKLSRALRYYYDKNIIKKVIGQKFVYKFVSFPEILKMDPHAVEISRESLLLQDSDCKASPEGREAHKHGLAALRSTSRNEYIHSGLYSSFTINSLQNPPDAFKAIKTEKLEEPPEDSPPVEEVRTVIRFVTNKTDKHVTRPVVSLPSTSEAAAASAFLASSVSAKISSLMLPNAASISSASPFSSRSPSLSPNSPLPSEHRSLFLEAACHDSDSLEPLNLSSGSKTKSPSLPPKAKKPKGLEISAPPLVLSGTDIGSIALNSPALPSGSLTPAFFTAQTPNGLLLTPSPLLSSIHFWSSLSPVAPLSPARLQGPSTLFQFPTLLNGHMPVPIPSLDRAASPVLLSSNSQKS
# How it was run: as §1
# [10] = biological target: T7, FEV (Homo sapiens, UniProt Q99581 1-238); conditions: protein: recombinant; tags: N-terminal GST; dsDNA, one strand shown
# T7 sequence: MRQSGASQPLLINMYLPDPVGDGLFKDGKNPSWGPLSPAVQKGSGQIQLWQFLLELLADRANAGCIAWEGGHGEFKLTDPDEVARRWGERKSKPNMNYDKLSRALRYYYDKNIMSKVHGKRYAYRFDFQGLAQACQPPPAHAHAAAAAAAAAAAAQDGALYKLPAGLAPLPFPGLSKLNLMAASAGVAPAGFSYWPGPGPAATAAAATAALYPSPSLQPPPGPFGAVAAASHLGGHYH
# How it was run: as §1
# [11] = biological target: ETV5 (Homo sapiens, UniProt P41161 1-510); conditions: protein: recombinant; tags: N-terminal GST; dsDNA, one strand shown
# Sequence of ETV5 (P41161 whole entry): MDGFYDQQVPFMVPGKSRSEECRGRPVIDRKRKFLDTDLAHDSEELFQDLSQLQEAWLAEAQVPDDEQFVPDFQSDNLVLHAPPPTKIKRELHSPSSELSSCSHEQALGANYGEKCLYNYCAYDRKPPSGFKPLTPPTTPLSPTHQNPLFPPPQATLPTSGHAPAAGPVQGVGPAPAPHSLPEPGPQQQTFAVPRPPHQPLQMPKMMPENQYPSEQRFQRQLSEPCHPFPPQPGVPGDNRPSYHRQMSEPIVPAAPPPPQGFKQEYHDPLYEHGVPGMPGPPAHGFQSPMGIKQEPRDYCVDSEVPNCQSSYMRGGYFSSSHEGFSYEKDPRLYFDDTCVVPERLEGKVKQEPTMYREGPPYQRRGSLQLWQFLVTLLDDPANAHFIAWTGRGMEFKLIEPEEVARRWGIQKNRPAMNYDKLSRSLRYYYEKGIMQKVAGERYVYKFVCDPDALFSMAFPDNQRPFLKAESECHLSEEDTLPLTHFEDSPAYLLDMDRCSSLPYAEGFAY
# How it was run: as §1
# [12] = biological target: HSF1 (Homo sapiens, UniProt Q00613 1-529); conditions: protein: recombinant; tags: N-terminal GST; chain copies: 3; dsDNA, one strand shown
# Sequence of HSF1 (Q00613 whole entry): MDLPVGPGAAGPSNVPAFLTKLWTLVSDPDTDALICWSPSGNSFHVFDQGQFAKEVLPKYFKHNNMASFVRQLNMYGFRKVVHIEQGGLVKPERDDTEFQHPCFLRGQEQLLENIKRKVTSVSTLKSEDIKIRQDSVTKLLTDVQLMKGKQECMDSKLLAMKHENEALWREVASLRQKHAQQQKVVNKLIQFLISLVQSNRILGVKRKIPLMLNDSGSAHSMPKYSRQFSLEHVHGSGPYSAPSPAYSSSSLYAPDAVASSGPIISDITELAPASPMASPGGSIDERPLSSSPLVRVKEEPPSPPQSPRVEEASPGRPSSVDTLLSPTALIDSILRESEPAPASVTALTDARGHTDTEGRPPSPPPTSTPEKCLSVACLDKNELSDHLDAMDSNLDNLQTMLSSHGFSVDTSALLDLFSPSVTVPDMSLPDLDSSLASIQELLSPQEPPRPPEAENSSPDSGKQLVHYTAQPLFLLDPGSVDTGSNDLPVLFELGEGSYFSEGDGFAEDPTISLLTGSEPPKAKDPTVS
# How it was run: as §1
# [13] = biological target: T8, SPIC (Homo sapiens, UniProt Q8N5J4 1-248); conditions: protein: recombinant; tags: N-terminal GST; dsDNA, one strand shown
# T8 sequence: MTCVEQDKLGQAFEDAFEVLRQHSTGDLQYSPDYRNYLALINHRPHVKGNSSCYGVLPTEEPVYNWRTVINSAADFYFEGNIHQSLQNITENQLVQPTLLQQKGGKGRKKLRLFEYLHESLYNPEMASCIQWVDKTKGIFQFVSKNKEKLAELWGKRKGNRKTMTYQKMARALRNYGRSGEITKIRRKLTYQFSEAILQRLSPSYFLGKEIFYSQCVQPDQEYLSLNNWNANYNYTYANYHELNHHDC
# How it was run: as §1
# [14] = biological target: ELF4 (Homo sapiens, UniProt Q99607 1-663); conditions: protein: recombinant; tags: N-terminal GST; dsDNA, one strand shown
# Sequence of ELF4 (Q99607 whole entry): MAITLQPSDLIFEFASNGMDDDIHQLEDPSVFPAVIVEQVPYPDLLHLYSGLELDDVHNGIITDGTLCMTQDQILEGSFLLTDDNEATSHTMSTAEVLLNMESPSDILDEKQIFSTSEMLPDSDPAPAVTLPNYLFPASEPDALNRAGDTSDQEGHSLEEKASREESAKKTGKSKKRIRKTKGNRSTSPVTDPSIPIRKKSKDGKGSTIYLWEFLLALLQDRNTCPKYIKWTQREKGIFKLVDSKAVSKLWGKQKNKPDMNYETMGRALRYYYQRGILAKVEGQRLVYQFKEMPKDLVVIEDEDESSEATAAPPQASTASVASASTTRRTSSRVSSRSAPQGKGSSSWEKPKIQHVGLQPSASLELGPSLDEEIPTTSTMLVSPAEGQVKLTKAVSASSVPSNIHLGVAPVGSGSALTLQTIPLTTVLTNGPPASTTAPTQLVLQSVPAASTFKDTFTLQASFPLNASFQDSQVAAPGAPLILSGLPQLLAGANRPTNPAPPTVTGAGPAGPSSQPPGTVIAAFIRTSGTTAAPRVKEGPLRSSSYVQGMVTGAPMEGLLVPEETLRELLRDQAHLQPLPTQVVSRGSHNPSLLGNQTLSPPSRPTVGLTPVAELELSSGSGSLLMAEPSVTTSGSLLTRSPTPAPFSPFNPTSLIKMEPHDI
# How it was run: as §1
# [15] = biological target: T9, ELK4 (Homo sapiens, UniProt P28324-2 1-405); conditions: protein: recombinant; tags: N-terminal GST; dsDNA, one strand shown
# T9 sequence: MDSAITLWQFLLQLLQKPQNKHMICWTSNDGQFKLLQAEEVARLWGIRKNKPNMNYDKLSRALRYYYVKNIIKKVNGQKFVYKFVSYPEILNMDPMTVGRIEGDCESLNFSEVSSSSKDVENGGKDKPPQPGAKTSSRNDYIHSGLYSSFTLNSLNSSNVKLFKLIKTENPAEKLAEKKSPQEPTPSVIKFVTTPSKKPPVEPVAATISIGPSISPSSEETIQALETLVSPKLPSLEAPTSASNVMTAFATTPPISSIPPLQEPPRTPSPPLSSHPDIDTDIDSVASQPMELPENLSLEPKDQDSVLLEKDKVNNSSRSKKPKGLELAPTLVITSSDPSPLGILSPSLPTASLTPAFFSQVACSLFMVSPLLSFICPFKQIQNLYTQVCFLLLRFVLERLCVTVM
# How it was run: as §1
# [16] = biological target: T10, ETV2 (Homo sapiens, UniProt O00321 1-342); conditions: protein: recombinant; tags: N-terminal GST; dsDNA, one strand shown
# T10 sequence: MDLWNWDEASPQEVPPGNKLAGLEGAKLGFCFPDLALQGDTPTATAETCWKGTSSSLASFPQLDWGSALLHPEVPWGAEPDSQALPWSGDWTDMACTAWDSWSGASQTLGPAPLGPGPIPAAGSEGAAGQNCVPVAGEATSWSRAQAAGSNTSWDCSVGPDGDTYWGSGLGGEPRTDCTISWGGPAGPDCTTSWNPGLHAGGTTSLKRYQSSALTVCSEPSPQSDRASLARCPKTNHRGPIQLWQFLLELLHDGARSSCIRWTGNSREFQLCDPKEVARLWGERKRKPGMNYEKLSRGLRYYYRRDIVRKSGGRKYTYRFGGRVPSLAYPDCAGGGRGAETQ
# How it was run: as §1
# [17] = biological target: T11, ELF3 (Homo sapiens, UniProt P78545 1-371); conditions: protein: recombinant; tags: N-terminal GST; dsDNA, one strand shown
# T11 sequence: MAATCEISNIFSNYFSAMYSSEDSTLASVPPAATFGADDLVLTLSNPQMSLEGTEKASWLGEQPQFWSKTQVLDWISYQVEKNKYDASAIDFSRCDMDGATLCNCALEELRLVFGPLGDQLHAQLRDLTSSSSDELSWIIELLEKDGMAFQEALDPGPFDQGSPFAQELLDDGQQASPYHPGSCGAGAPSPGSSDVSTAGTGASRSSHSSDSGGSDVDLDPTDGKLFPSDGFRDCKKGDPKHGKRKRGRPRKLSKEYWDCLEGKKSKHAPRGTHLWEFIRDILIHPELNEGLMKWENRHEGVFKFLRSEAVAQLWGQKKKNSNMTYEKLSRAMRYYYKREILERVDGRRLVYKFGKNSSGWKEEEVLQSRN
# How it was run: as §1
# [18] = biological target: CRX (Homo sapiens, UniProt O43186 1-299); conditions: protein: recombinant; tags: N-terminal GST; dsDNA, one strand shown
# Sequence of CRX (O43186 whole entry): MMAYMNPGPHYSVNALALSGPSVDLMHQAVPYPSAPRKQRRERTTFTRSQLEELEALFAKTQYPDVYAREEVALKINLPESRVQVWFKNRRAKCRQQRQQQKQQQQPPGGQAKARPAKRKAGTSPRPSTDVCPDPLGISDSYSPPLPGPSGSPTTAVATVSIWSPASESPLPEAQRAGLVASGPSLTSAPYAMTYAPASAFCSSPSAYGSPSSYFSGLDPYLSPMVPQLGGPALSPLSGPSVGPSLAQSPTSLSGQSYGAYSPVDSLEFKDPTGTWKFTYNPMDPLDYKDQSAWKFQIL
# How it was run: as §1
# [19] = biological target: ETV1 (Homo sapiens, UniProt P50549 1-477); conditions: protein: recombinant; tags: N-terminal GST; dsDNA, one strand shown
# Sequence of ETV1 (P50549 whole entry): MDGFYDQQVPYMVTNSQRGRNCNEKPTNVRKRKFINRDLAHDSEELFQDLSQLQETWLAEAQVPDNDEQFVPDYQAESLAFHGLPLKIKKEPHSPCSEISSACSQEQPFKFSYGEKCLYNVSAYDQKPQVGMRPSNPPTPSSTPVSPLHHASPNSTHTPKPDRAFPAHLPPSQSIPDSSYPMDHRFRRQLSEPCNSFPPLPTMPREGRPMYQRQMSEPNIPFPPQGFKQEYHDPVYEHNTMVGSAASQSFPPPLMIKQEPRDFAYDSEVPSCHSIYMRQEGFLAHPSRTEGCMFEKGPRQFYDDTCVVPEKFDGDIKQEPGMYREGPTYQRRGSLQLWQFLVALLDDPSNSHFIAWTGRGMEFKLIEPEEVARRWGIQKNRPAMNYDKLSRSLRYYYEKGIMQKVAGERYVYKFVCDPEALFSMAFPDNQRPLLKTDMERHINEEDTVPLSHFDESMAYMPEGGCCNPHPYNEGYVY
# How it was run: as §1
sequence,measurement,setting,value
AACATC,binding signal,[1],"1.5 fold enrichment (6-mer frequency, TF over GST control)"
same,binding signal,[2],"1.35 fold enrichment (6-mer frequency, TF over GST control)"
same,binding signal,[3],"1.41 fold enrichment (6-mer frequency, TF over GST control)"
same,binding signal,[4],"1.48 fold enrichment (6-mer frequency, TF over GST control)"
same,binding signal,[5],"1.45 fold enrichment (6-mer frequency, TF over GST control)"
same,binding signal,[6],"1.51 fold enrichment (6-mer frequency, TF over GST control)"
same,binding signal,[7],"1.45 fold enrichment (6-mer frequency, TF over GST control)"
same,binding signal,[8],"1.37 fold enrichment (6-mer frequency, TF over GST control)"
same,binding signal,[9],"1.47 fold enrichment (6-mer frequency, TF over GST control)"
same,binding signal,[10],"1.63 fold enrichment (6-mer frequency, TF over GST control)"
same,binding signal,[11],"1.51 fold enrichment (6-mer frequency, TF over GST control)"
same,binding signal,[12],"1.3 fold enrichment (6-mer frequency, TF over GST control)"
same,binding signal,[13],"1.44 fold enrichment (6-mer frequency, TF over GST control)"
same,binding signal,[14],"1.41 fold enrichment (6-mer frequency, TF over GST control)"
same,binding signal,[15],"1.41 fold enrichment (6-mer frequency, TF over GST control)"
same,binding signal,[16],"1.45 fold enrichment (6-mer frequency, TF over GST control)"
same,binding signal,[17],"1.5 fold enrichment (6-mer frequency, TF over GST control)"
same,binding signal,[18],"1.12 fold enrichment (6-mer frequency, TF over GST control)"
same,binding signal,[19],"1.43 fold enrichment (6-mer frequency, TF over GST control)"

# Reference: PMC7862700, “An all-to-all approach to the identification of sequence-specific readers for epigenetic DNA modifications on cytosine”
